PubChem BioAssay (Tox21)
Where “and” joins values, the source holds several entries; their conditions need not be identical. Equal values may be shown once. Inconclusive results are not listed. Where a structure was tested more than once in an assay, its records may differ in their call. Calls of active or inactive are those of the source. Unless noted, calls come from the whole dose curve; as a rule, active = well fitted curve in the direction sought with a large enough effect in the repeat runs; inconclusive = weak or mixed curves; inactive = no such curve, though single readings can be large; an effect the other way counts as inactive or inconclusive.

Assays:
[1] = qHTS assay to test for compound auto fluorescence at 535 nm (green) in HEK293 cells (AID 720680)
[2] = qHTS assay to test for compound auto fluorescence at 460 nm (blue) in HEK293 cell free culture (AID 720681); note: potency is the fitted concentration of half-maximal effect
In short: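 Blue fluorescence (Ex 405/Em 460 nm, triamterene-equivalent) was read immediately after pin transfer of compound or DMSO into medium (DMEM, 10% FBS) without cells.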

[3] = qHTS assay to test for compound auto fluorescence at 535 nm (green) in HEK293 cell free culture (AID 720682)
In short: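 Using fluorescein as calibrant, autofluorescence was quantified at 485/535 nm in cell-free DMEM containing 10% FBS after pintool addition of compound or vehicle.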

[4] = qHTS assay to test for compound auto fluorescence at 590 nm (red) in HEK293 cell free culture (AID 720683)
In short: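 Red-channel autofluorescence of compounds in culture medium (DMEM, 10% FBS), no cells, measured at 540/590 nm. Rose Bengal sodium is the reference fluorophore for equivalence.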

[5] = qHTS assay to test for compound auto fluorescence at 590 nm (red) in HepG2 cell free culture (AID 720684)
In short: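 Steps: dispense MEM/10% FBS medium, no cells; pin compound or DMSO vehicle; read red channel, Ex/Em 540/590 nm. Output given as Rose Bengal sodium equivalents.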

[6] = qHTS assay to test for compound auto fluorescence at 460 nm (blue) in HepG2 cell free culture (AID 720685); note: potency is the fitted concentration of half-maximal effect
In short: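 Compound (23 nL) or DMSO pinned into cell-free MEM with 10% FBS; blue fluorescence read at 405/460 nm excitation/emission, expressed as auto-fluorescence equivalency to triamterene.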

[7] = qHTS assay to test for compound auto fluorescence at 535 nm (green) in HepG2 cell free culture (AID 720686)
[8] = qHTS assay to test for compound auto fluorescence at 460 nm (blue) in HepG2 cells (AID 720687); note: potency is the fitted concentration of half-maximal effect
In short: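 Blue-channel autofluorescence (Ex/Em 405/460 nm, triamterene-equivalent) was measured after 1 hr compound exposure at 37 C, 5% CO2. Cells were HepG2, plated overnight at 37 C in MEM plus 10% FBS.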

[9] = qHTS assay to identify small molecule antagonists of the glucocorticoid receptor (GR) signaling pathway - cell viability counter screen (AID 720693); note: nearly all actives have a fitted effect of over 55% in size; note: potency is the fitted concentration of half-maximal effect
[10] = qHTS assay for identifying genotoxic compounds that show differential cytotoxicity against isogenic chicken DT40 cell lines with known DNA damage response pathways - wild type cell line (AID 743012); note: nearly all actives have a fitted effect of over 60% in size; note: potency is the fitted concentration of half-maximal effect
In short: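 Cells (DT40 wild type, 300/well) are treated with DMSO-dissolved compounds after a ~0.5 h pre-incubation and kept 40 h at 37 C/5% CO2. Viability is then measured by CellTiter-Glo luminescence following 30 min at room temperature.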

[11] = qHTS assay for identifying genotoxic compounds that show differential cytotoxicity against isogenic chicken DT40 cell lines with known DNA damage response pathways - Rev3 mutant cell line (AID 743014); note: nearly all actives have a fitted effect of over 55% in size; note: potency is the fitted concentration of half-maximal effect
[12] = qHTS assay for identifying genotoxic compounds that show differential cytotoxicity against isogenic chicken DT40 cell lines with known DNA damage response pathways - Rad54/Ku70 mutant cell line (AID 743015); note: nearly all actives have a fitted effect of over 60% in size; note: potency is the fitted concentration of half-maximal effect
[13] = qHTS assay to identify small molecule antagonists of the androgen receptor (AR) signaling pathway - cell viability counter screen (AID 743033; note: nearly all actives have a fitted effect of over 45% in size; note: potency is the fitted concentration of half-maximal effect)
[14] = qHTS assay to identify small molecule antagonists of the androgen receptor (AR) signaling pathway using the MDA cell line - cell viability counter screen (AID 743041; note: nearly all actives have a fitted effect of over 45% in size; note: potency is the fitted concentration of half-maximal effect)
In short: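 Cells were plated at 3,000 per well and left 5 h. Compounds in DMSO were then pinned in, followed by R1881. After 16 h at 37C, CellTiter-Fluor fluorescence gave viability.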

[15] = target: Glucocorticoid receptor (Homo sapiens) (UniProt P04150); test: qHTS assay to identify small molecule agonists of the glucocorticoid receptor (GR) signaling pathway (AID 720691; active = well fitted activation curve with a large enough effect in the signal ratio in the repeat runs, not every such curve was filed as active; the % refers to the signal ratio)
In short: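 Agonist mode in a HeLa line carrying a GRE-controlled beta-lactamase reporter. Compounds act for 18 h at 37 C before a 2 h room-temperature FRET substrate step and fluorescence reading.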

[16] = target: Glucocorticoid receptor (Homo sapiens) (UniProt P04150); test: qHTS assay to identify small molecule antagonists of the glucocorticoid receptor (GR) signaling pathway (AID 720692; active = well fitted inhibition curve with a large enough effect in the signal ratio in the repeat runs, not every such curve was filed as active; the % refers to the signal ratio)
In short: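 Cells plated, rested 4 h at 37 C/5% CO2; compounds in DMSO pin-transferred; dexamethasone added to 5 nM final; 18 h at 37 C; B/G FRET substrate added, 2 h room temperature; fluorescence measured.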

[17] = target: Androgen receptor (Homo sapiens) (UniProt P10275); test: qHTS assay to identify small molecule antagonists of the androgen receptor (AR) signaling pathway (AID 743035; active = well fitted inhibition curve with a large enough effect in the signal ratio in the repeat runs, not every such curve was filed as active; the % refers to the signal ratio; note: potency is the fitted concentration of half-maximal effect)
In short: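 Antagonism is scored as loss of R1881-driven beta-lactamase reporter expression in HEK293 cells carrying the reporter under a UAS element, after 16 h co-treatment at 37C and a 2 h room-temperature FRET substrate read.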

[18] = target: Androgen receptor (Homo sapiens) (UniProt P10275); test: qHTS assay to identify small molecule agonists of the androgen receptor (AR) signaling pathway (AID 743036; active = well fitted activation curve with a large enough effect in the signal ratio in the repeat runs, with a control signal flat, not every such curve was filed as active; the % refers to the signal ratio)
In short: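 In this Tox21 qHTS, 2,000 HEK293 AR-bla cells per well were incubated with compounds for 16 h at 37C and 5% CO2. Fluorescence intensity was recorded 2 h after adding LiveBLAzer B/G FRET substrate at room temperature.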

[19] = target: Androgen receptor (Homo sapiens) (UniProt P10275); test: qHTS assay to identify small molecule agonists of the androgen receptor (AR) signaling pathway using the MDA cell line (AID 743040; note: nearly all actives have a fitted effect of over 20% in size)
In short: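 Cells plated, 5 h at 37C/0% CO2; compound or DMSO pinned; 16 h at 37C; ONE-Glo added; luminescence measured after 30 min at room temperature. Reporter line: MDA-kb2 with MMTV-luciferase responsive to AR and GR.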

[20] = target: Androgen receptor (Homo sapiens) (UniProt P10275); test: qHTS assay to identify small molecule antagonists of the androgen receptor (AR) signaling pathway using the MDA cell line (AID 743042; note: nearly all actives have a fitted effect of over 55% in size; note: potency is the fitted concentration of half-maximal effect)
In short: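 Antagonist mode: compounds plus R1881 agonist added to MDA-kb2 AR-luc cells, incubated 16 h at 37C. Luciferase reporter luminescence quantified, with multiplexed CellTiter-Fluor readout for cell viability.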

Measured: Potency
Tags give direction and shape of the fitted curve or compound fluorescence and quenching.

Glucocorticoid receptor (Homo sapiens), sequence (P04150 whole entry, looked up): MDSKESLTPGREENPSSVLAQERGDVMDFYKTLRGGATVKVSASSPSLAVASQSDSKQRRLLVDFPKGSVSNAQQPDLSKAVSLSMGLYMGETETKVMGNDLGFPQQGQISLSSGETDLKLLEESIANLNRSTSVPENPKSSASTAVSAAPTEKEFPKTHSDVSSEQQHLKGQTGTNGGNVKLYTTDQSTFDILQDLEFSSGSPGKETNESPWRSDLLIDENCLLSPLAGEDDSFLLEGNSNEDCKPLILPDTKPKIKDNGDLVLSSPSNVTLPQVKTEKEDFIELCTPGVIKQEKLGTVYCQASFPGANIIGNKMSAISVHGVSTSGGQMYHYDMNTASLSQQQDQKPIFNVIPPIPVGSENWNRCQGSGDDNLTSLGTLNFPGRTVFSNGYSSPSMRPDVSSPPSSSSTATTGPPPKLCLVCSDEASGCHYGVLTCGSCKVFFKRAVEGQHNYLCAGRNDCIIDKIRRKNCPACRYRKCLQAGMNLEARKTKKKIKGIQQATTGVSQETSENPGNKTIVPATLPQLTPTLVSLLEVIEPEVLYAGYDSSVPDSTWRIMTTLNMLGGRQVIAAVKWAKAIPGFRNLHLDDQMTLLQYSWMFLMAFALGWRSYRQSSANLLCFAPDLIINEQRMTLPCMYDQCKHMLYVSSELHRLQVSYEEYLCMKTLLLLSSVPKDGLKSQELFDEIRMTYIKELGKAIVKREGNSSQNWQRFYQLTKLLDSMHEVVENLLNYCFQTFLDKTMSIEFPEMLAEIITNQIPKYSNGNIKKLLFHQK
Androgen receptor (Homo sapiens), sequence (P10275 whole entry, looked up): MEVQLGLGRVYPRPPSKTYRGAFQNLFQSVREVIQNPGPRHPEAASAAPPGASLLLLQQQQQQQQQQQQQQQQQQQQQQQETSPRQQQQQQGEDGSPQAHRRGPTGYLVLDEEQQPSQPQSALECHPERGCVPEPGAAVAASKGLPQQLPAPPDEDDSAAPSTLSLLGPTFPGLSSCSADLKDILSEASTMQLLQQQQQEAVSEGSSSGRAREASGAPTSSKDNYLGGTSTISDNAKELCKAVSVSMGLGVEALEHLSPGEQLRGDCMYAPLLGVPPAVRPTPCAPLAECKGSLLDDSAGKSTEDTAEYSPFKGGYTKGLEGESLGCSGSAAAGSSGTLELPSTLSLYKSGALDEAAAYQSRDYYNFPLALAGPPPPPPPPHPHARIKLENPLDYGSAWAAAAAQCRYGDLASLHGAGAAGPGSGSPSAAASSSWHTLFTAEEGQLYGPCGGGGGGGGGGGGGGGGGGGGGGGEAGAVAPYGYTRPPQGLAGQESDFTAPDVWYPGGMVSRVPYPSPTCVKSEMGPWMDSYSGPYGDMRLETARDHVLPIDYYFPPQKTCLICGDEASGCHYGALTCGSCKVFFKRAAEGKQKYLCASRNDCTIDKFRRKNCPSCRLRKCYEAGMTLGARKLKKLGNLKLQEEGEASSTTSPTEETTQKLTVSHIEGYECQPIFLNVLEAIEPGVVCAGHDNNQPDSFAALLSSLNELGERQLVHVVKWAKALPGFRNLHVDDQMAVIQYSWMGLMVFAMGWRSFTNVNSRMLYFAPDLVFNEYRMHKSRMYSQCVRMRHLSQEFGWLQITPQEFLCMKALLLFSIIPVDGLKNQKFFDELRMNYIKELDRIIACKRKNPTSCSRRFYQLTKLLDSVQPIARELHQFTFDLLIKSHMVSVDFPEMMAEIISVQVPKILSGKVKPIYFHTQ

CC(C)(c1ccccc1)c1ccc(Nc2ccc(C(C)(C)c3ccccc3)cc2)cc1
inactive and 61.1 µM (active): [12]
inactive and 54.5 µM (active): [10] | [11]
not listed: [15] | [16] | [17] | [18] | [19] | [20]
inactive: all other assays above

CC1COc2c(N3CCN(C)CC3)c(F)cc3c(=O)c(C(=O)O)cn1c23 (centres undefined)
not listed: [15] | [16] | [17] | [18] | [19] | [20]
inactive: all other assays above

c1ccc2n[nH]nc2c1
inactive and 61.1 µM (active): [11]
not listed: [6] | [17] | [18] | [19] | [20]
inactive: all other assays above

CCC(=O)/C=C/C1C(C)=CCCC1(C)C (centres undefined)
inactive and 61.1 µM (active): [12]
not listed: [6] | [16] | [17] | [18] | [19] | [20]
inactive: all other assays above

O=C(OCc1ccccc1)c1ccc(O)cc1
active: [12] 61.1 µM
not listed: [6] | [16] | [17] | [18] | [19] | [20]
inactive: all other assays above

CCN(CC)C(=S)SSC(=S)N(CC)CC
active: [10] 106 nM and 96.9 nM and 19.8 nM | [11] 119 nM and 96.9 nM and 38.4 nM | [12] 106 nM and 96.9 nM and 68.6 nM | [13] 425 nM and 138 nM and 100 nM | [17] 0.123 µM | [14] 376 nM and 243 nM and 222 nM | [20] 266 nM and 217 nM and 140 nM
not listed: [6]
inactive: all other assays above

CC(C)CCOC(=O)c1ccc(N(C)C)cc1
inactive: [1] | [2] | [3] | [4] | [5] | [6] | [7] | [8] | [9] | [13]

c1ccc2c(c1)CCCC2C1=NCCN1 (centres undefined)
not listed: [6] | [15] | [16] | [17] | [18] | [19] | [20]
inactive: all other assays above

Cc1scc2c1N(C(=O)CN1CCN(C)CC1)c1ccccc1NC2=O
not listed: [15] | [16] | [17] | [18] | [19] | [20]
inactive: all other assays above

c1cnc2cc3c(cc2n1)C1CNCC3C1
not listed: [6] | [13] | [15] | [16] | [17] | [18] | [19] | [20]
inactive: all other assays above

Nc1ccc2cc3ccccc3cc2c1
inactive: [1] | [3] | [4] | [5] | [7] | [9] | [10] | [13] | [14]
active: [2] 39.8 µM | [6] 39.8 µM [fluorescent] | [8] 39.8 µM [fluorescent]

CC(C)(C)NCC(O)c1cc(O)cc(O)c1 (centres undefined)
not listed: [9] | [11] | [15] | [16] | [17] | [18] | [19] | [20]
inactive: all other assays above

C1COC(NC(C2CC2)C2CC2)=N1
inactive: [1] | [2] | [3] | [4] | [5] | [7] | [8] | [9] | [10] | [14]

Cc1cccc([N+](=O)[O-])c1C(=O)O
not listed: [6] | [16] | [17] | [18] | [19] | [20]
inactive: all other assays above

COc1ccc(CCN2CCC(Nc3nc4ccccc4n3Cc3ccc(F)cc3)CC2)cc1
inactive: [1] | [2] | [3] | [4] | [5] | [6] | [7] | [8]
active: [10] 5.96 µM and 7.01 µM | [11] 7.5 µM and 6.25 µM | [12] 8.41 µM and 8.82 µM | [13] 21.3 µM and 6.3 µM | [14] 39.4 µM

CC(=O)CC(=O)Nc1ccc2[nH]c(=O)[nH]c2c1
not listed: [15] | [16] | [17] | [18] | [19] | [20]
inactive: all other assays above

C=C(C)C(=O)O
not listed: [6] | [16] | [17] | [18] | [19] | [20]
inactive: all other assays above

Oc1ccc(Cl)cc1Cc1cc(Cl)ccc1O
active: [9] 39.6 µM and 34.7 µM | [10] 23.7 µM and 39.3 µM and 21.7 µM | [11] 16.8 µM and 31.2 µM and 10.9 µM | [12] 16.8 µM and 31.2 µM and 12.2 µM | [13] 19.8 µM and 11 µM | [20] 27.8 µM and 38.6 µM
not listed: [15] | [16] | [17]
inactive: all other assays above

O=c1n(CC2CO2)c(=O)n(CC2CO2)c(=O)n1CC1CO1 (centres undefined)
active: [10] 376 nM and 193 nM | [11] 53.1 nM and 38.6 nM | [12] 944 nM and 217 nM
not listed: [15] | [16] | [17] | [18] | [19] | [20]
inactive: all other assays above

CCCCCCCCCCCCCC[P+](CCCC)(CCCC)CCCC
active: [9] 9.72 µM and 4.9 µM | [10] 192 nM and 86.3 nM | [11] 85.8 nM and 61.1 nM | [12] 76.5 nM and 54.5 nM | [13] 866 nM and 977 nM | [14] 21.6 µM and 6.11 µM | [20] 2.16 µM and 1.54 µM
not listed: [15] | [16] | [17] | [18]
inactive: all other assays above

COc1ccc(COC(C)=O)cc1
not listed: [15] | [16] | [17] | [18] | [19] | [20]
inactive: all other assays above

CCn1c2ccccc2c2cc(N)ccc21
active: [10] 61.1 µM | [11] 21.7 µM | [12] 54.5 µM
not listed: [15] | [16] | [17] | [18] | [19] | [20]
inactive: all other assays above

Cc1cc(OCCOCC[N+](C)(C)Cc2ccccc2)ccc1C(C)(C)CC(C)(C)C
active: [9] 21.3 µM and 17.3 µM | [10] 841 nM and 1.21 µM | [11] 1.19 µM and 682 nM | [12] 1.06 µM and 765 nM | [13] 16.9 µM and 15.4 µM | [14] 24.2 µM | [20] 18.8 µM and 12.1 µM
not listed: [15] | [16] | [17] | [18]
inactive: all other assays above

CC[C@]1(O)C[C@@H]2CN(CCc3c([nH]c4ccccc34)[C@@](C(=O)OC)(c3cc4c(cc3OC)N(C)[C@H]3[C@@](O)(C(=O)OC)[C@H](OC(C)=O)[C@]5(CC)C=CCN6CC[C@]43[C@@H]65)C2)C1
active: [10] 53.1 nM and 29.8 nM | [11] 53.1 nM and 29.8 nM | [12] 75 nM and 53.1 nM
not listed: [6] | [13] | [16] | [17] | [18] | [19] | [20]
inactive: all other assays above

CCN1CCCC1CNC(=O)c1cc(S(=O)(=O)CC)c(N)cc1OC (centres undefined)
not listed: [6] | [17] | [18] | [19] | [20]
inactive: all other assays above

OCCOCCN1CCN(C(c2ccccc2)c2ccc(Cl)cc2)CC1 (centres undefined)
active: [10] 38.1 µM | [11] 21.4 µM | [12] 30.2 µM
not listed: [1] | [15] | [16] | [17] | [18] | [19] | [20]
inactive: all other assays above

CN1C(=O)c2ccc([N+](=O)[O-])cc2C1=O
not listed: [1] | [15] | [16]
inactive: all other assays above

COC(=O)/C=C/c1ccccc1
not listed: [1] | [11] | [12] | [16] | [17] | [18] | [19] | [20]
inactive: all other assays above
